Screens (PubChem)
Most compounds without a hit are left out; they make up all but 17% or so of the library.
TDP1 inh – blocks human tyrosyl-DNA phosphodiesterase 1 | Q9NUW8 | recombinant TDP1, AlphaScreen DNA substrate cleavage | Potency, µM (top dose mostly 130 µM), without a hit: at the highest dose activity change, negative = inhibition, usual class: inhibitors | actives 0.28% (n = 350,000) | AID 485290; note: % is set by controls: 0 for no effect and ±100 for the full control effect; nearly all actives have a fitted effect of over 40% in size
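Steps: enzyme plus compound, 15 min RT; add biotin/phosphotyrosine-FITC oligonucleotide (15 nM final), react 5 min; add donor/acceptor beads (10 ug/ml final), 10 min; read AlphaScreen. Tdp1 at 1 nM final.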
DT40 TDP1 CPT – growth inhibition of DT40 Tdp1-/-;hTDP1 cells with camptothecin (screen for TDP1 inhibitors); actives 12% (n = 420,000); chicken DT40 Tdp1-/-;hTDP1 cells + 20 nM CPT, ATP luminescence, 48 h; Potency, µM (highest dose often 46.2 µM), for the others: at the highest dose activity change, negative = growth inhibition, actives largely listed as inhibitors; note: % is set by controls: 0 for no effect and ±100 for the full control effect; nearly all actives have a fitted effect of over 55% in size
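Chicken DT40 Tdp1-/- cells complemented with human TDP1, 400 cells/well, exposed to compounds plus 20 nM camptothecin for at least 48 h at 37 C; viability read as ATP content by CellTiter-Glo luminescence.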
ClpP mod – qHTS Assay for Activators of ClpP; ATP-dependent Clp protease proteolytic subunit (Bacillus subtilis (strain 168)), P80244; purified B. subtilis ClpP, FRET peptide cleavage, 20 min; Potency, µM (doses to about 57.5 µM), inactives show at the top dose activity change, negative = active; actives 1.9% (n = 340,000); AID 651965, 2013; active = well fitted falling curve with a large enough effect; inconclusive = small, poorly fitted or top-dose-only effect; inactive = no such curve, though single readings can be large or run the other way; note: the source files actives as falling curves though it sought activators and does not explain the sign; nearly all actives have a fitted effect of over 65% in size
Target sequence (P80244 whole entry, looked up): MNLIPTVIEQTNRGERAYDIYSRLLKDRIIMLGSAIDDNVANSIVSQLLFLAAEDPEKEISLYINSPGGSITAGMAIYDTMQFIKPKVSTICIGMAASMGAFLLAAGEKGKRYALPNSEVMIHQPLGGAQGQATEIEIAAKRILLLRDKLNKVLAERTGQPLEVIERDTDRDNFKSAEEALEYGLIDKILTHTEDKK
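FRET quenching reversal measured ClpP activation: 10 microg/mL B. subtilis ClpP at pH 8 with the FRET-FV decapeptide, read at 430 nm after 320 nm excitation. The 20-min minus 0-min signal was scaled between DMSO/no-enzyme wells and ADEP (5.8 microM final).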
TDP1 cell noCPT – qHTS for Inhibitors of human tyrosyl-DNA phosphodiesterase 1 (TDP1): qHTS in cells in absence of CPT; DT40 Tdp1-/- hTDP1 cells, no CPT, ATP luminescence, 48 h; Potency, µM (series often up to 46.2 µM), for the others: at the top dose activity change, negative = growth inhibition, most hits filed as inhibitors; actives 15% (n = 420,000); AID 686978, 2013; note: % is set by controls: 0 for no effect and ±100 for the full control effect; nearly all actives have a fitted effect of over 55% in size
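Luminescent ATP content (CellTiter-Glo) served as the growth readout. Knockout chicken DT40 cells expressing human TDP1 were exposed to compounds without camptothecin for a minimum 48 hr at 37 °C.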
The depositor's hits bear a star; ? = inconclusive; . = not tested or not shown; ! = repeats disagree; [ ] = another dose, or the depositor's remark. Unless noted, calls come from the whole dose curve; as a rule, active = well fitted curve in the direction sought with a large enough effect; inconclusive = small, poorly fitted or top-dose-only effect, or another doubt; inactive = no such curve, though single readings can be large; an effect the other way counts as inactive or inconclusive. Potency is the fitted concentration of half-maximal effect.

SMILES | TDP1 inh | DT40 TDP1 CPT | ClpP mod | TDP1 cell noCPT
O=C([C@@H]1C[C@@H](Sc2nc3ccccc3[nH]2)CN1CC1CCCCC1)N1CCOCC1 | . | -4%[9.04 µM] | . | -16%
O=C(NCc1nnc2n1CCN(C(=O)/C=C/c1ccccc1)CC2)c1cccc(F)c1 | . | -5% | . | -12%
O=C(NNC(=O)c1ccc(F)c(S(=O)(=O)N2CCOCC2)c1)c1ccc(Br)cc1 | 0% | ? | -1% | -25%
Nc1ccc2c(c1)C=C/C2=C\c1ccccc1 | . | 3% | -1% | ?
Cc1ccc(F)cc1C(=O)N1CCCCC1c1cc(C(=O)Nc2cccc(C#N)c2)no1 (stereo not given) | . | 29µM* | -2% | 21µM*
OCCC1CN(Cc2nc3ccccc3[nH]2)CCN1C1CCCC1 (stereo not given) | -3% | -19% | . | 2%
O=C(CSc1ccc2c(c1)OCCO2)Nc1ccc(Br)cc1 | 3% | -25% | -2% | -28%
CCC(=O)Nc1cccc(C2=NOC3(C2)C[C@@H](C(N)=O)N(C(=O)COc2ccc(Cl)cc2)C3)c1 (stereo not given in full) | 4% | -1% | -2% | -5%
CC(=O)c1c(C)[nH]c(C(=O)OCc2csc(CC(=O)Nc3ccccc3C)n2)c1C | 1% | 18µM* | 0% | 9.2µM*
CC(C)OCCCNC(=O)C1CCC(CNS(=O)(=O)c2ccc(Cl)cc2)CC1 (stereo not given) | 3% | -20% | -2% | -22%
CN(C)c1ccc(CC(=O)N2CCCCC2c2cc(C(=O)Nc3cccc4c3CCCC4)no2)cc1 (stereo not given) | . | 26µM* | -1% | ?
Cn1c(-c2ccccc2)c(O)c(=O)c2ccccc21 | 6%[21 µM] | . | . | .
COc1ccc(NC(C)=O)cc1NC(=O)C1(c2cccs2)CCOCC1 | 1% | -1% | -1% | 15%
CCC(=O)NC(=S)Nc1ccc(NC(=O)COc2ccc([N+](=O)[O-])cc2)cc1 | 5% | ? | 2% | 23µM*
Cc1cccc(NC(=O)c2ccc(C(=O)Nc3cccc(C)c3C)cc2)c1C | 1%[12.3 µM] | -20% | -1% | 3%
COc1ccc(CCN2C(=O)c3[nH]nc(-c4ccccc4O)c3C2c2cccc(OC)c2)cc1 (stereo not given) | 10% | ? | -6% | 18µM*
O=C(N/N=C/c1ccc(O)cc1O)c1ccc(CN2C(=O)c3cccc4cccc2c34)cc1 | 6% | 4.6µM* | . | 3.7µM*
CCOC(=O)c1oc2c(O)c(O)ccc2c(=O)c1-c1nncn1-c1ccccc1 | 4% | 0% | 22µM* | -6%
COc1cc2c(cc1C(F)(F)F)N(C(=O)Nc1cc(F)cc(-c3cccnc3)c1)CC2 | -13%[56.1 µM] | 4.5µM* | -2% | 3.5µM*
O=C(Cc1n[nH]c(=O)[nH]c1=O)N/N=C/c1c(O)ccc2ccccc12 | 2% | 19% | . | -1%
CCCCN1CC(COCc2ccccc2)Oc2ccccc2S1(=O)=O (stereo not given) | -5%[56.1 µM] | ? | -3% | 23µM*
Cc1ccc(C2=CSC3=NNC4(CCCCC4)NN23)cc1 | 7% | ? | 0% | 23µM*
CC(C)c1ccc(Nc2c(-c3ccccc3O)nc3cnccn23)cc1 | 6% | ? | -1% | 21µM*
CCN(CC)C(=O)c1cccc(-c2csc(C(O)c3ccc(F)c(OC)c3)n2)c1 (stereo not given) | . | 18µM* | 0% | 16µM*
Cc1cccc(C(c2sc3nc(-c4ccco4)nn3c2O)N2CCN(Cc3ccccc3)CC2)c1 (stereo not given) | 5% | -23% | 0% | -29%
SMILES | TDP1 inh | DT40 TDP1 CPT | ClpP mod | TDP1 cell noCPT
C1=CN2CC=Cc3cc(/C=C/c4ccnc5ccccc45)cc(c32)C1 | . | 10µM* | -17% | 7.1µM*
COc1cccc2[nH]c3c(N4CCc5ccccc5C4)ncnc3c12 | . | ? | . | 21µM*
O=C(Nc1ccc(S(=O)(=O)N2CCOCC2)cc1)c1cc(S(=O)(=O)N2CCOCC2)ccc1Cl | 3% | 18µM* | 1% | ?
COC(=O)[C@H](COC(C)(C)C)NC(=O)O[C@@H]1C(=O)c2ccc(OC)cc2O[C@H]1c1ccc2c(c1)OCO2 | 4% | . | . | .
O=C(CCc1nnc(CCC2CCCCC2)o1)NCCc1ccccn1 | . | -1% | -1% | 22%
Cc1ccc(S(=O)(=O)N2CCN(C(=O)C3CCCCC3)CC2)cc1 | 4% | -12% | 0% | -8%
COc1ccc(NC(=O)OCCn2c([N+](=O)[O-])cnc2C)cc1 | 3% | 2% | . | 5%
c1ccc2c(Nc3ccc4c(c3)OCCO4)c3c(nc2c1)CCC3 | 3% | 23µM* | -1% | 15µM*
O=C(c1cccc(C(F)(F)F)c1)C1CCCN(Cc2cccn2-c2ccccn2)C1 (stereo not given) | 10% | 15µM* | . | 15µM*
Cc1nc2c3cc(Cl)ccc3n(CCN3CCCCC3)c2s1 | 6% | 21µM* | 1% | 23µM*
O=C(Nc1ccccc1F)N(CCCN1CCOCC1)Cc1cc2cc3c(cc2[nH]c1=O)OCCO3 | 2% | 16µM* | 20µM* | 16µM*
COc1ccc(CNCC(O)(c2ccccc2)c2ccccc2)cc1 | . | ? | -2% | 18µM*
C=CCNC(=O)c1onc(CSc2ccc(Cl)cc2)c1C(=O)NCC=C | 2% | ? | -1% | 16µM*
COc1cccc(C2c3c(ncn(-c4ccccc4Br)c3=N)Oc3ccc4ccccc4c32)c1 (stereo not given) | 3% | . | . | .
O=[N+]([O-])c1ccc2nc(-c3ccccc3)n(OCc3ccc(Cl)cc3)c2c1 | . | 15µM* | 2% | 9.2µM*
CN[C@H]1C[C@H]2c3cc(N4CCN(C)CC4)ccc3CCN2C(=O)[C@H]1[C@H](C)O | . | -12% | 1% | -11%
Clc1nc(CN2CCCCC2)nc2sc3c(c12)CCC3 | 3% | ? | -2% | 18µM*
CCCCN(C(=O)c1cccc(S(=O)(=O)N2CCCCC2)c1)C1CCS(=O)(=O)C1 (stereo not given) | -8% | 7% | 1% | 1%
CCOC(=O)c1sc(N(Cc2ccccc2)C(=O)CSc2ncn[nH]2)nc1C | 12% | ? | 4% | ?
CCc1cccc(OCCCCNCCOC)c1 | -2% | -10% | 1% | -28%
C[C@@H]1C(=O)N(c2ccccc2)[C@@H]1c1ccncc1 | . | 1% | 1% | -16%
Cc1cccc(-n2c(O)c(C=Nc3ccccc3O)c3ccccc3c2=O)n1 | . | -25% | . | ?
Cn1c(NCc2ccco2)nc2c1c(=O)n(Cc1ccc(Cl)cc1)c(=O)n2C | -9% | ? | -3% | 18µM*
COc1cc(/C=C2/C(=N)N3C(=NC2=O)SN=C3S(C)(=O)=O)ccc1OS(=O)(=O)c1ccccc1 | -9% | . | . | .
